Assay outcomes as filed in PubChem BioAssay.
This is a sample that favours compounds with a hit; in the whole collection about 3.7% have one here.
NALP3 yeast inh = NALP3 inflammasome inhibitors in reconstituted yeast, primary screen, luminescence, uHTS | inhibition, % at 10 µM | 330,000 tested, 0.39% active | AID 2825, 2010 | Yeast reconstituted NLRP3/ASC/caspase-1, beta-gal luminescence, 24 h;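 active = inhibition of 50% or more; inactive = inhibition below 50%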;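 note: plate controls were induced DMSO wells for no effect and uninduced yeast grown without galactose for full effect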
PfHsp90 set2 = growth inhibition of PfHsp90-expressing yeast, primary screen, antimalarial PfHsp90 inhibitor project, S. cerevisiae, BacTiter-Glo luminescence, single point, set 2 | 310,000 tested, 0.32% active | BacTiter-Glo ATP, 48 h; yeast lacking PDR1 and PDR3 efflux regulators | inhibition, % at 9.4 µM;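 active = every replicate shows inhibition above about 80%, whatever the replicate mean, limit read from the data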;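 note: 0% = DMSO neutral controls and 100% = 20 µM radicicol positive controls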
TIM10 inh = growth inhibitors of isogenic TIM10 control yeast, primary screen, counter-screen for tim10-1 yeast inhibitor project, luminescence, uHTS; S. cerevisiae TIM10 strain growth, BacTiter-Glo luminescence, 24 h; inhibition, % at 10 µM; 330,000 tested, 1.4% active; AID 463195, 2010;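 active = inhibition of 40% or more at the single tested concentration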;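 note: wild-type TIM10 isogenic control strain grown at permissive 25 °C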
tim10-1 inh = growth inhibitors of tim10-1 mutant yeast, primary screen, luminescence, uHTS | S. cerevisiae tim10-1 ts strain growth, BacTiter-Glo, 24 h | 330,000 tested, 2.2% active | inhibition, % at 20 µM;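 active = inhibition of at least 40%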;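 note: mutant grown at 25 °C; 0% = DMSO wells with yeast and 100% = wells holding no yeast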
tim23-1 inh = growth inhibitors of tim23-1 mutant yeast, primary screen, luminescence, uHTS | 330,000 tested, 1.3% active | S. cerevisiae tim23-1 growth, BacTiter-Glo luminescence, 24 h | inhibition, % at 20 µM;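 active = growth inhibition of the mutant yeast at or above 50%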;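 note: temperature-sensitive mutant grown at 25 °C; plate controls were DMSO-treated mutant yeast for no effect and medium wells lacking yeast for full effect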
NALP3 yeast conf = NALP3 inhibitors retested in yeast, confirmation, luminescence, single concentration | 1,300 tested, 81% active | inhibition, % at 10 µM | yeast expressing human NALP3 | shares compounds with NALP3 yeast inh; in the data active = inhibition above about 48%
Casp1-ASC yeast = CASP1-PYCARD signaling inhibition in yeast, confirmatory test, counterassay for NLRP3 inhibitor program, one-dose. shares compounds with NALP3 yeast inh. yeast expressing Caspase-1-ASC, luminescence counter screen. inhibition, % at 10 µM. 1,000 tested, 66% active. AID 488784, 2010
NALP3 retest = NALP3 inhibitors in yeast, repeat test, confirmation, luminescence, single concentration, retest | shares compounds with NALP3 yeast inh | yeast expressing human NALP3, luminescence read-out | inhibition, % at 10 µM | 1,000 tested, 53% active | AID 488794, 2010
tim10-1 confirm = growth inhibitors of tim10-1 mutant yeast, confirmation, single concentration, luminescence, S. cerevisiae; inhibition, % at 20 µM; 7,400 tested, 56% active; S. cerevisiae tim10-1 ts strain growth, BacTiter-Glo, 24 h; shares compounds with tim10-1 inh;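 active = inhibition of yeast growth at or above a set limit in either of two repeat tests at 20 µM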;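 note: tim10-1 mutant grown at permissive 25 °C to find synthetic lethal compounds; 0% = DMSO yeast wells and 100% = medium wells without yeast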
tim10 confirm = growth inhibitors of wild-type TIM10 yeast, confirmation, counter-screen for tim10-1 synthetic lethality project, single concentration, luminescence, S. cerevisiae; shares compounds with TIM10 inh; AID 463215, 2010; inhibition, % at 10 µM; S. cerevisiae tim10 strain growth, BacTiter-Glo luminescence, 24 h; 4,600 tested, 63% active;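 active = inhibition of yeast growth at or above a set limit in either of two replicates at 10 µM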;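 note: this counterscreen used the strain with wild-type TIM10; 0% = yeast with DMSO and 100% = medium wells lacking yeast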
tim23-1 confirm = tim23-1 mutant yeast growth inhibitors, confirmation, luminescence, single concentration. S. cerevisiae tim23-1 growth, BacTiter-Glo luminescence, 24 h. shares compounds with tim23-1 inh. inhibition, % at 20 µM. AID 463218, 2010. 4,400 tested, 83% active;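 active = inhibition above about 39% in either of two replicate wells at 20 µM, limit read from the data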;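 note: temperature-sensitive tim23-1 mutant grown at 25 °C; 0% = DMSO wells with yeast and 100% = medium wells without yeast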
Numbers without * were called inactive. Cut-off read from the data, not from the text of the source, unless noted: active = inhibition above about 50%; inactive = the rest.

O=C(CCCCl)NC1=NN(c2ccccc2)C(=O)C1 was read as PfHsp90 set2 -1.
For O=C(Nc1cccc(F)c1)c1ccccc1 the results were NALP3 yeast inh 60*, TIM10 inh 53*, tim10-1 inh 11, tim23-1 inh 50*, NALP3 yeast conf 84*, Casp1-ASC yeast 68*, NALP3 retest 68*, tim10 confirm 47* and tim23-1 confirm 66*.
Screening COc1ccc(C2(CNS(=O)(=O)c3ccc(C)cc3)CCOCC2)cc1 returned NALP3 yeast inh 2, PfHsp90 set2 -11, TIM10 inh -14, tim10-1 inh 6 and tim23-1 inh 24.
For CCCn1c(N)c(C(=O)COC(=O)c2cccc(S(=O)(=O)N3CCOCC3)c2)c(=O)[nH]c1=O the results were NALP3 yeast inh -3, PfHsp90 set2 -6, TIM10 inh 7, tim10-1 inh -14 and tim23-1 inh -12.
For CCOc1ccccc1/C=C/c1onc(C)c1S(=O)(=O)N1CCC(C(=O)NC(C)(C)C)CC1 the results were NALP3 yeast inh 27, PfHsp90 set2 -4, TIM10 inh 4, tim10-1 inh 18 and tim23-1 inh 9.
For Cc1ccc(NC(=O)C(=O)Nc2ccc(C)cn2)nc1 the results were NALP3 yeast inh 13, PfHsp90 set2 -9, TIM10 inh 9, tim10-1 inh -13 and tim23-1 inh 5.
For CCCCCCCCCCCCCCCC[n+]1cccc(C(=O)N(CC)CC)c1 the results were NALP3 yeast inh 63*, PfHsp90 set2 107*, TIM10 inh 25, tim10-1 inh 96*, tim23-1 inh 60*, NALP3 yeast conf 73*, Casp1-ASC yeast 72*, NALP3 retest 68*, tim10-1 confirm 94* and tim23-1 confirm 79*.
Screening COc1ccccc1C(=O)Nc1nc2ccccc2[nH]1 returned NALP3 yeast inh 60*, PfHsp90 set2 99*, TIM10 inh 68*, tim10-1 inh 67*, tim23-1 inh 85*, NALP3 yeast conf 78*, Casp1-ASC yeast 79*, NALP3 retest 31, tim10-1 confirm 66*, tim10 confirm 55* and tim23-1 confirm 83*.
For CC(=Nc1cccc(O)c1)c1sc2ccccc2c1O the results were NALP3 yeast inh 52*, PfHsp90 set2 10, TIM10 inh 18, tim10-1 inh 37, tim23-1 inh 63*, NALP3 yeast conf 50*, Casp1-ASC yeast 19, NALP3 retest 23 and tim23-1 confirm 63*.
For N#C/C(C(N)=O)=c1/ccc2c(c1)N1C3=C(CCCC3)CC3CCCCC31N=2 (stereo not given) the results were NALP3 yeast inh 57*, TIM10 inh 19, tim10-1 inh 26, tim23-1 inh 63*, NALP3 yeast conf 14 and tim23-1 confirm 52*.
For O=C(Nc1cccc(Cl)c1)c1ccc2c(=O)n3c(nc2c1)CCCCC3 the results were NALP3 yeast inh 70*, PfHsp90 set2 3, TIM10 inh 73*, tim10-1 inh 45*, tim23-1 inh 54*, NALP3 yeast conf 66*, tim10-1 confirm 30, tim10 confirm -15 and tim23-1 confirm 80*.
O=C1NC(=Nc2ccccc2)S/C1=C\c1cccs1 was read as NALP3 yeast inh 56*, PfHsp90 set2 -2, TIM10 inh 31, tim10-1 inh 24, tim23-1 inh 65*, NALP3 yeast conf 30 and tim23-1 confirm 72*.
Screening Cc1c(C(=O)Nc2nc3ccccc3[nH]2)oc2ccccc12 returned NALP3 yeast inh 61*, PfHsp90 set2 24, TIM10 inh 62*, tim10-1 inh 32, tim23-1 inh 59*, NALP3 yeast conf 31, tim10 confirm 30 and tim23-1 confirm 74*.
COc1cccc(CN(C)C(=O)c2cc(COc3ccc(-n4cncn4)cc3)on2)c1 was read as NALP3 yeast inh 24, PfHsp90 set2 7, TIM10 inh 20, tim10-1 inh 41*, tim23-1 inh 51*, tim10-1 confirm 30* and tim23-1 confirm 34.
O=C(Nc1ccc(Nc2ccccc2)cc1)c1ccccc1F was read as NALP3 yeast inh 52*, PfHsp90 set2 -23, TIM10 inh -31, tim10-1 inh -55, tim23-1 inh 64*, NALP3 yeast conf 68*, Casp1-ASC yeast 58*, NALP3 retest 64* and tim23-1 confirm 61*.
For O=c1[nH]c(NCCO)nc2c1C1(CCCCC1)Cc1ccccc1-2 the results were NALP3 yeast inh 24, PfHsp90 set2 1, TIM10 inh 18, tim10-1 inh 39 and tim23-1 inh 34.
Screening COC(=O)CSc1nc(NC#N)nc(NC(C)C)n1 returned NALP3 yeast inh -8, PfHsp90 set2 -4, TIM10 inh 10, tim10-1 inh -9 and tim23-1 inh -4.
Screening COc1ccc(C(=O)Nc2nc3ccccc3[nH]2)cc1 returned NALP3 yeast inh 51*, PfHsp90 set2 31, TIM10 inh 24, tim10-1 inh -38, tim23-1 inh 60*, NALP3 yeast conf 81*, Casp1-ASC yeast 60*, NALP3 retest 48 and tim23-1 confirm 61*.
Cc1cc(Nc2ccccc2)nc2cc(O)ccc12 was read as NALP3 yeast inh 70*, PfHsp90 set2 -11, TIM10 inh -63, tim10-1 inh -25, tim23-1 inh 65*, NALP3 yeast conf 82*, Casp1-ASC yeast 91*, NALP3 retest 60* and tim23-1 confirm 9.
